Experimental data: PubChem BioAssay (NCI)
The panel holds about 83,000 compounds, 20% with a hit somewhere; the sample as a whole holds those more often.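 Step 1: grow cells in 96-well plates. Step 2: add test compound at a single concentration. Step 3: incubate 48 h. Step 4: record percent growth.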 A number with no mark means an inactive call. Activity calls are given as the source filed them. The calls were made as follows: active = growth percent below 10; inactive = the rest.

system: NCI-H226 lung; experiment: NCI-60 one-dose screen, 48 h (100 = growth as untreated, 0 = no growth, -100 = all killed); details: 10 µM unless noted

| SMILES | growth |
| --- | --- |
| CNC(=O)c1nn(C)c2c1C(C)(C)Cc1cnc(Nc3ccc(N4CCN(C)CC4)cc3)nc1-2 | 12.3% |
| CC(C)Nc1cc(-c2c[nH]c(C(=O)N[C@H](CO)c3cccc(Cl)c3)c2)c(Cl)cn1 | 38% |
| COc1ccc(Cc2cc(-c3ccccc3C)n[nH]c2=O)cc1 | 87.3% |
| CC(C)[C@@H]1CC[C@@H]2[C@@H]1[C@H](OC(=O)/C=C/c1ccccc1)[C@]1(C(C)C)C[C@@H](OC(=O)CO)[C@@]2(C)O1 | 63.2% |
| Cc1ncc(-c2ccnc(Nc3ccc(S(C)(=O)=O)cc3)n2)n1C(C)C | 6.32% (active) |
| C/C=C/C=N/NC(=S)Nc1ccccc1 | 95.8% |
| Cc1nn(-c2ccccc2)c2c1N=c1s/c(=C\c3cn(-c4ccccc4)nc3-c3ccc(Cl)cc3)c(=O)n1C(C)N2 (stereo not drawn) | 93.2% |
| COc1cc2c(cc1OCCCN1Cc3ccc(OCCCCC(=O)N4CCC(CCN5CCCC5)CC4)cc3C1)N=C(N)C21CCCC1 | 106% |
